# Compounds with a hit are over-represented: about 21% of the library has one in this group of screens.
# Pf growth 48h: P. falciparum growth inhibition at 48 hours (one generation); P. falciparum luciferase growth in erythrocytes, 48 h; Potency, µM (highest dose often 28.7 µM), inactives show at the top dose activity change, negative = inhibition, hits mostly inhibitors; actives 5.9% (n = 310,000); also: potency is read from the fitted curve at half-maximal effect; % is scaled to controls: 0 for no effect and ±100 for the full control effect
#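 First compound was added to culture medium, then infected red cells at 0.1% parasitemia and 2% hematocrit (final). After incubation at 37 C under 5% CO2, luciferase detection reagent was dispensed and light output recorded.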
# HCV inh: blocks hepatitis C virus; Huh7.5.1 HCVcc-Cre infection, luciferase reporter, 44 h; AID 651820; actives 3.4% (n = 340,000); Potency, µM (series often up to 41.8 µM), without a hit: at the highest dose activity change, negative = inhibition, hits mostly inhibitors; also: potency is read from the fitted curve at half-maximal effect; % is scaled to controls: 0 for no effect and ±100 for the full control effect
#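 1,000 cells/well; 4 h culture; + compound; + HCVcc-Cre (~0.5 moi); 44 h; luciferase substrate, RT 15 min; read 15 sec.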
# Pf growth 96h: P. falciparum growth inhibition at 96 hours; P. falciparum luciferase reporter growth, 96 h; Potency, µM (highest dose often 28.7 µM), for the others: top-dose activity change, negative = inhibition, usual class: inhibitors; actives 6.9% (n = 320,000); also: potency is read from the fitted curve at half-maximal effect; % is scaled to controls: 0 for no effect and ±100 for the full control effect
#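 Readout is luminescence from an integrated firefly luciferase in P. falciparum. Red cells, 2% hematocrit and 0.05% parasitemia final, were cultured with compound through two parasite generations (96 hours) at 37 C, 5% CO2.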
# AMA1 RON2 block: inhibitors of Plasmodium falciparum AMA1-RON2 interaction. AlphaScreen AMA1-biotinylated RON2 peptide binding. Potency, µM (top dose mostly 58.2 µM), for the others: top-dose activity change, negative = inhibition, usual class: inhibitors. actives 0.2% (n = 360,000);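 also: potency is read from the fitted curve at half-maximal effect; 0% = vehicle wells and -100% = peptide control; nearly all actives have a fitted effect of over 45% in size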
#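 AMA1 (3D7) with his tag at 25 nM final met compounds first, then biotinylated RON2 peptide at 25 nM; detection used donor plus acceptor beads, 10 µg/mL apiece, read by AlphaScreen after 30 min at room temperature.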
# Cycloheximide cs: affects cycloheximide protein synthesis inhibition readout, counter-screen | cell reporter, cycloheximide protein synthesis inhibition counterscreen | max response, % | actives 12% (n = 300,000) | AID 2314; in the data active = max response mostly above about 13%, no sharp cut-off; inactive = mostly below about 14%; also: read at 38.3 µM for the half of the compounds with a filed dose; 0% is about no effect
# Shiga inhibitor: Shiga toxin inhibition. inhibition, % at 38.7 µM. Vero cells, Shiga toxin protein synthesis inhibition reporter. actives 9.2% (n = 290,000); in the data active = inhibition mostly above about 28%, no sharp cut-off; inactive = mostly below about 43%; also: 0% is about no effect
# * marks the source's active call; other numbers are inactive results; u = inconclusive; x = no result given; [ ] = another dose, or the depositor's remark. Unless noted, calls follow the shape of the dose curve; as a rule, active = well fitted curve in the direction sought with a large enough effect; inconclusive = small, poorly fitted or top-dose-only effect, or another doubt; inactive = no such curve, though single readings can be large; an effect the other way counts as inactive or inconclusive.
SMILES,Pf growth 48h,HCV inh,Pf growth 96h,AMA1 RON2 block,Cycloheximide cs,Shiga inhibitor
CCOC(=O)c1ccc2nc(NC(=O)C(C)C)sc2c1,105%,u,-52%,-9%,44*,59*
Cc1[nH]n(-c2ccccc2)c(=O)c1N=Nc1ccccc1,101%,u,33%,u,23*,48
C/C(CC(=O)Nc1cccc(Cl)c1Cl)=N\NC(=O)c1ccccc1N,6%,-15%,28%,83%,37*,112*
O=C(Nc1cccc(NC(=O)c2cccc(F)c2)n1)c1cccc(F)c1,12%,u,u,-7%,23*,70*
O=c1[nH][nH]c(C(F)(F)F)c1C=NCc1cccs1,u,-5%,u,6%,-2,-6
COc1ccc(/C=C/C(=O)c2cc3cccc(OC)c3oc2=O)cc1,0%,-27%,8%,-7%,20,21
Cc1ccc(C)c(N(CC(=O)NC(C)C)C(=O)CCC(=O)Nc2ccccn2)c1,-12%,-1%,-29%,15%,2,15
CCN1CCc2c(C#N)c(NCc3ccccc3)nc(N(CC)CC)c2C1,2.6µM*,u,0.93µM*,-28%,-4,-10
CCc1ccc(NC(=O)NCc2ccc3c(c2)OCO3)cc1,34%,-11%,9%,-15%,13,7
Cc1ccc2cc3cc(C(=O)NCCCN4CCCC4=O)oc3nc2c1,2.6µM*,u,u,6%,9,4
CCOC(=O)C1=C(N)Oc2ccc(Br)cc2C1C(C#N)C(=O)OCC (stereo unspecified),x,x,x,x,-3,-4
Cc1ccc(/C=N/NC(=O)c2cc(C)oc2C)cc1,85%,u,163%,-6%,53*,60*
Cc1ccc(NS(=O)(=O)c2ccc(NC(=O)c3ccc(Br)o3)cc2)c(C)c1,u,13µM*,-19%,u,-2,21
COC(=O)c1ccccc1OC(=O)c1cc2ccccc2oc1=O,1%,2%,35%,-6%,29*,52*
CCc1cccc(CC)c1NC(=O)CSc1nnc(C(C)C)n1CC,17%,-26%,u,-11%,-6,-4
CCC(C)(C)C1CCc2c(sc(NC(=O)c3ccoc3C)c2C(N)=O)C1 (stereo unspecified),-6%,10%,x,-6%,4,-20
CCC(C)(C(=O)NC1CCCC1)N(Cc1ccco1)C(=O)c1ccc2c(c1)OCO2 (stereo unspecified),0%,u,u,7%,-2,-12
COc1cc(C(=O)N2CCC(NC(=O)C(Cc3ccc(C(C)C)cc3)NC(C)=O)CC2)cc(OC)c1OC (stereo unspecified),u,23%,10%,0%,-7,-18
O=C(N/N=C/c1cccs1)c1ccc(NC(=O)c2ccccc2Cl)cc1,-17%,-21%,-9%,4%,5,-6
CCc1ccc(O)c(CNCCNCc2cc(CC)ccc2O)c1,6.6µM*,u,5.9µM*,57%,x,x
CC1CCN(C(=O)C2CCN(S(=O)(=O)c3cccs3)CC2)CC1,28%,21%,-26%,14%,17*,41
Cc1ccc2nc(-c3ccc(Br)o3)oc(=O)c2c1,15%,5%,x,-4%,-2,-3
O=C1Nc2ccccc2/C1=N\c1sc2c(c1C(=O)Nc1ccccc1)CCCC2,7.4µM*,1%,2.3µM*,26%,8,22*
O=C1CCC(c2ccccc2)=NN1,31%,32%,u,-3%,6,25
Cc1ccc2cc(NC(=O)c3cccc(F)c3)ccc2n1,190%,-21%,259%,1%,39*,75*
SMILES,Pf growth 48h,HCV inh,Pf growth 96h,AMA1 RON2 block,Cycloheximide cs,Shiga inhibitor
O=C(/C=C/c1ccccc1[N+](=O)[O-])NCCc1ccc(F)cc1,-6%[5.75 µM],-11%,37%,-3%,24*,69
CN1C[C@@H]2[C@@H]3C(=O)N(Cc4ccccc4)C(=O)[C@@H]3[C@](Cc3ccccc3)(C1=O)N2C(=O)c1ccc(Cl)cc1,x,4%,x,-3%,x,x
COC(=O)CCCN1C(=O)NC(c2ccc(-c3ccccc3)cc2)C(C(=O)OCc2ccccc2)=C1C (stereo unspecified),x,u,x,9%,x,x
CCOc1ccc(N2C(=O)CC(N3CCc4ccccc43)C2=O)cc1 (stereo unspecified),x,16%,u,3%,0,-24
CC1=C(C(=O)N(C)C)CC(CC(=O)NCc2cccs2)C(=O)N1CCCN1CCCC1=O (stereo unspecified),x,x,x,-2%,x,x
CCOc1ccc2nc(NC(=O)C(CC)Sc3nc(C)cc(=O)[nH]3)sc2c1 (stereo unspecified),70%,u,x,36%,29*,90*
COC(=O)c1cn(-c2ccccc2)nc1-c1ccc(OC)cc1,-14%,13µM*,-9%,12%,6,10
O=C(OCc1c(-c2ccccc2)ncc2ccccc12)c1ccccc1C(F)(F)F,x,49%[8.37 µM],x,0%,x,x
O=C(NCCSc1ccccc1)c1ccccc1Cl,250%,10%,-3%,-18%,64*,97*
CCOC(=O)c1sc(NC(=O)CN2C(=O)NC3(CC(C)CC(C)(C)C3)C2=O)c(C(=O)OCC)c1C (stereo unspecified),8.3µM*,5%,2.1µM*,15%,-1,6
CCOC(=O)[C@]12CCC=C1N(Cc1ccco1)C(=O)[C@H](CC(=O)NCCCOC)C2,x,x,x,-1%,x,x
O=C(NCc1ccc2c(c1)OCO2)c1cc(-c2ccccc2Cl)on1,33%,20%,u,0%,4,19
Cc1ccc(S(=O)(=O)NC(=O)C2(C)CCN2C(=O)C2CC2)cc1 (stereo unspecified),x,x,x,2%,x,x
NC(=O)/C(=C/c1cccnc1)NC(=O)c1ccccc1,13%,23%,17%,16%,-1,7
O=c1cccc2n1Cc1cc3ccccc3nc1-2,181%,1%[8.37 µM],189%,9%,39*,38*
CNC(=O)c1cc(NC(=O)CCn2nc(-c3ccc(C)cc3)c3ccccc3c2=O)ccc1OC,0%,-2%,u,-4%,-2,-8
CC[C@]12C(=O)N(C)C[C@H]([C@@H]3C(=O)N(C)C(=O)[C@@H]31)N2C(=O)c1ccc(C(C)(C)C)cc1,x,8%,x,9%,x,x
O=C(Nc1ccncc1)c1ccc2ccccc2c1,27%,u,u,-7%,43*,58*
CCCCCCn1cc(CN2CC(N3CCN(CCO)CC3)CS2(=O)=O)nn1 (stereo unspecified),x,x,x,-3%,x,x
Fc1cccc(NC(=S)Nc2ccc(Br)cc2)c1,59%,11%,u,18%,19*,28
Cc1ccc2ccccc2c1NC(=O)c1ccco1,3%[0.00184 µM],16%,24%,-5%,-2,-7
CCCn1nnnc1SCC(=O)N1CCCc2ccccc21,78%,-10%,72%,-10%,48*,108*
